From PubChem BioAssay
ERp5 inh = inhibitors of human ERp5 | Q15084 | ERp5 insulin aggregation, absorbance 650 nm, 90 min | inhibition, % at 9.99 µM | hit rate 0.05% among 350,000;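 active means mean replicate inhibition above about 25%, with every replicate also reaching it, limit read from the data, passing the limit was not always enough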
PDI turbidity = PDI (human) enzyme inhibition | PDI insulin aggregation turbidity, A650, 90 min | hit rate 0.052% among 350,000 | P07237 | inhibition, % at 10 µM;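 active means mean inhibition across replicates of 30% or more, whatever share of single replicates reach that level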
DENV2 CPE = inhibitors of DENV2 cytopathic effect; DENV2-infected cells, cytopathic effect rescue, plate reader; CPE inhibition, % at 9.99 µM; hit rate 1.7% among 350,000; in the data active means CPE inhibition above about 20%, passing the limit was not always enough; tested in BHK-21 cells;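 further: 0% = median of neutral control wells and 100% = median of positive control wells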
SIRT5 inh = sirtuin-5 (human) deacylase inhibition. Q9NXA8. Purified SirT5, succinyl-peptide AMC, trypsin-coupled fluorescence. inhibition, % at 15 µM. hit rate 1.1% among 330,000; in the data active means inhibition above about 15%
Target sequence (Q9NXA8 whole entry, looked up): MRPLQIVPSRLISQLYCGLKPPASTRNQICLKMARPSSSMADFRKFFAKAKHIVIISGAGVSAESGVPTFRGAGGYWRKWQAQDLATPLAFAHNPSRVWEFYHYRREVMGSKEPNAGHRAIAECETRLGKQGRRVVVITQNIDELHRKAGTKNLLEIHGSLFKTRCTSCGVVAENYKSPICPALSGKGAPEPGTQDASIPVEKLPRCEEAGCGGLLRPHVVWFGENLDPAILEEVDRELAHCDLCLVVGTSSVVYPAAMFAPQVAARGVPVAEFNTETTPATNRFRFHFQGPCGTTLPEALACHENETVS
Rtt109 Vps75 = inhibitors of Candida albicans Rtt109/Vps75 histone acetyltransferase; Q5AAJ8; purified Rtt109/Vps75, ThioGlo CoA-SH fluorescence, 4 h; inhibition, % at 34.9 µM; hit rate 0.16% among 330,000;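 active means inhibition of at least 50% in every replicate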
The depositor's hits bear a star; · = no result given; ! = a repeat was not active. A selection: hits, their analogues and other compounds. The true share with any hit is near 2.3%.

SMILES | ERp5 inh | PDI turbidity | DENV2 CPE | SIRT5 inh | Rtt109 Vps75
CC(C)NC(=O)N(C)C[C@@H]1OCc2cnnn2CCCC(=O)N([C@H](C)CO)C[C@@H]1C | -5 | -4 | -3 | -3 | ·
C[C@@H]1CN([C@H](C)CO)C(=O)Cc2cc(NS(=O)(=O)c3ccccc3)ccc2O[C@H]1CN(C)Cc1ccc(Cl)c(Cl)c1 | 0 | · | 33* | 18* | ·
COc1ccccc1CN(C)C[C@@H]1OCc2cnnn2CCCC(=O)N([C@H](C)CO)C[C@@H]1C | -1 | · | 4 | -1 | ·
Fc1ccccc1-c1nc(-c2ccccc2)no1 | · | 0 | · | · | 4
C=Cc1cc2c(cc1O)CCC1C2CCC2(C)C(O)CCC12 (configuration not stated) | 1 | 2 | -3 | · | -1
CNC[C@@H]1Oc2ccc(NS(=O)(=O)c3cn(C)cn3)cc2C(=O)N([C@@H](C)CO)C[C@H]1C | 2 | · | 23* | -9 | ·
CCC(=O)Nc1ccc2c(c1)C(=O)N(C)[C@H]1CC[C@@H](CC(=O)NC3Cc4ccccc4C3)O[C@H]1CO2 | 4 | · | -2 | 3 | ·
C[C@@H]1CN([C@H](C)CO)C(=O)Cc2cc(NC(=O)Nc3cccc4ccccc34)ccc2O[C@H]1CN(C)C(=O)NC1CCCCC1 | 3 | · | -9 | 3 | ·
CO[C@H]1CN(C)C(=O)c2ccc(NS(=O)(=O)c3ccccc3)cc2OC[C@H](C)N(C)C[C@@H]1C | -4 | · | -7 | -3 | ·
CO[C@H]1CN(C)C(=O)c2ccc(NC(=O)C3CC3)cc2OC[C@@H](C)N(C(=O)C2CCCCC2)C[C@H]1C | -4 | · | 7 | 0 | ·
CC(C)(C)S(=O)N1Cc2cc(C(=O)NCCCN3CCOCC3)nc(-c3cccc(-c4cccc(F)c4)c3)c2[C@H]1CCO (some centres not stated) | 1 | · | -4 | -2 | ·
C[C@H](CO)N1C[C@H](C)[C@@H](CN(C)C)Oc2ccc(NC(=O)Nc3cccc4ccccc34)cc2CC1=O | -1 | · | 39* | 10 | ·
CCC(SC1=NCCS1)C(=O)Nc1ccc(S(N)(=O)=O)cc1 (configuration not stated) | 0 | 0 | 26* | 0 | -27
C[C@@H]1CN([C@@H](C)CO)C(=O)c2cc(-c3ccncc3)cnc2O[C@H]1CN(C)C(=O)Cc1cccnc1 | · | · | -3 | · | ·
C[C@@H]1CN([C@H](C)CO)C(=O)CCCn2nncc2CO[C@@H]1CN(C)C(=O)Cc1ccccc1 | 6 | -2 | 33*! | -6 | ·
COc1ccc2c3c([nH]c2c1)[C@H](CO)N(Cc1ccccc1Cl)CC31CCN(C(C)=O)CC1 | · | · | 22* | · | ·
Cc1ccc(NC(=O)CNCC(c2ccccc2)N(C)C)cc1F (configuration not stated) | 20 | 2 | 2 | -4 | 15
COc1cccc(/C=C2\SC(=S)N(CCCC(=O)N3CCCCC3)C2=O)c1 | -19 | -1 | 27* | -1 | 3
COc1ccc(-c2ccc3c(c2)O[C@@H](CN(C)C(C)=O)[C@@H](C)CN([C@H](C)CO)S3(=O)=O)cc1 | 0 | · | -12 | 0 | ·
CC(C)C[C@H](NC(=O)c1nc[nH]c1C(=O)NC1CCN(C(=O)OC(C)(C)C)CC1)C(=O)OC(C)(C)C | 2 | -3 | 50* | · | -2
Cc1cc(C(=O)Nc2cccc3c2O[C@H](CN(C)C(=O)Nc2ccc(F)cc2)[C@H](C)CN([C@H](C)CO)C3=O)n(C)n1 | -3 | · | 1 | -1 | ·
CN(C)CCNC(=O)c1cccc(S(=O)(=O)Nc2ccccc2F)c1 | -9 | -2 | 6 | 30* | 9
CCCc1nccn1S(=O)(=O)c1cc(OC)ccc1OC | · | -3 | · | · | -18
C[C@@H]1CN([C@@H](C)CO)C(=O)Cc2cc(NC(=O)Nc3cccc4ccccc34)ccc2O[C@@H]1CN(C)S(C)(=O)=O | 0 | 2 | 66*! | -2 | 6
Cc1nn(S(=O)(=O)c2ccc(C(C)C)cc2)c(C)c1S(=O)(=O)N1CCOCC1 | 1 | 6 | -7 | -2 | 54*
CCCC(=O)Nc1ccc2c(c1)OC[C@@H](C)N(C(=O)CN(C)C)C[C@H](C)[C@@H](OC)CN(C)C2=O | 2 | · | -6 | -2 | ·
CN(C)C(=O)C[C@H]1CC[C@@H]2[C@H](COC[C@@H](O)CN2C(=O)c2ccncc2)O1 | -3 | · | 0 | 16* | ·
C[C@@H]1CN([C@@H](C)CO)C(=O)c2cc(NC(=O)Nc3cccc4ccccc34)ccc2O[C@@H]1CN(C)Cc1ccc2c(c1)OCO2 | -1 | · | 17 | -1 | ·
C[C@@H]1CCCCO[C@H](CN(C)C(=O)Cc2ccccc2)[C@H](C)CN([C@H](C)CO)C(=O)c2cc(NS(=O)(=O)c3ccc(F)cc3)ccc2O1 | · | · | 28* | · | ·
O=C(C[C@H]1CC[C@H]2[C@@H](COC[C@@H](O)CN2Cc2nccs2)O1)NCc1ccc(-c2ccccc2)cc1 | -9 | · | 3 | 1 | ·
